aSyn 5UTR act: Activators via SNCA 5'UTR binding, MLPCN | alpha-synuclein 5'UTR reporter, activators screen | activity score, % (tested at 7.5 µM), hits read low | 300,000 compounds, 7.1% hits; in the data active = activity score below about -60%
An asterisk follows results filed as active. Not all results are given here.

SMILES	aSyn 5UTR act
Cc1ccc(NC(=O)c2ccc3c(c2)OCO3)cc1Cl	-122.8*
O=[N+]([O-])c1ccc(N=Nc2ncc[nH]2)cc1	-95.6*
COc1ccc(-c2coc3cc(O)ccc3c2=O)cc1O	-89.6*
Oc1ccc(-c2nccc(-c3cccs3)n2)cc1	-156.8*
Cc1ccc(N=Nc2c(N)n(-c3ccccc3)[nH]c2=O)cc1	-153.9*
Cc1ccc(OCCCCn2cnc3ccccc32)c(C)c1	-88.1*
CC(=O)Oc1ccc2occ(-c3ccccc3)c2c1	-136.6*
O=C(Nc1ccc2c(c1)OCCO2)c1cccc(Cl)c1	-225.2*
O=c1oc2ccccc2cc1-c1cn2cccnc2n1	-65.4*
COC(=O)c1ccc(NC(=O)C2CCCO2)cc1 (stereo not given)	-63.9*
O=C(c1ccc2c3n(nc2c1)-c1ccccc1CO3)N1CCOCC1	-113.7*
Cc1ccc(C(=O)O/N=C(\N)c2ccccn2)c(Cl)c1	107.6
Cc1ccccc1NC(=O)Nc1ccc2c(c1)OCO2	-129.0*
COc1ccc(OCC(=O)Nc2ccc(OC)c(S(=O)(=O)N3CCCCC3)c2)cc1	-95.8*
O=C(Nc1ccc2c(c1)OCO2)c1c(F)cccc1F	-125.2*
CCn1c2ccccc2c2cc(NC(=O)C(=O)N3CCOCC3)ccc21	-63.5*
O=C(Nc1ccc(OC(F)(F)F)cc1)c1cnc2n(c1=O)CCS2	-160.0*
C#CCSc1nnc(-c2ccc([N+](=O)[O-])cc2)o1	-150.8*
CCn1nnc(NC(=O)c2cccc(-c3cc4ccccc4oc3=O)c2)n1	-104.9*
O=C(Nc1cccc(-c2csc(Nc3ccccc3)n2)c1)c1cc([N+](=O)[O-])cc(C(F)(F)F)c1	-87.4*
CN(C)S(=O)(=O)c1ccc(C(=O)Nc2nc(-c3cccs3)cs2)cc1	-99.3*
c1ccc(Cn2nnc(-c3ccccc3)n2)cc1	-61.7*
Cc1cccnc1NC(=O)c1ccc2c(c1)OCCO2	-172.3*
COc1ccc(NC(=O)C(=S)NC2CCCCC2)cc1	-125.0*
Cc1cnc(NC(=O)c2cccs2)s1	-82.3*
SMILES	aSyn 5UTR act
O=C(Cc1ccccc1[N+](=O)[O-])NCc1ccccc1Cl	-147.0*
O=C(CSc1nnc(-c2ccc(O)cc2)o1)N1CCOCC1	-76.8*
Cc1ccc(O)c(Nc2ncnc3ccccc23)c1	-95.5*
NC(=O)c1ccsc1NC(=O)c1ccc(S(=O)(=O)N2CCCCC2)cc1	-96.0*
O=C(Nc1nc(COc2ccccc2)cs1)C12CC3CC(CC(C3)C1)C2	-147.1*
O=C(NC(Nc1nc2ccc([N+](=O)[O-])cc2s1)(C(F)(F)F)C(F)(F)F)c1ccccc1Cl	85.7
Cc1cc(C)n(-c2nc(SCCN(C)C)c3c4c(sc3n2)CCCC4)n1	-71.2*
Cc1nc2cc(-c3ccc(Br)cc3)[nH]n2c(=O)c1Cl	-74.4*
COc1ccc(CCNc2nc3ccccc3n3nnnc23)cc1OC	-105.7*
O=C1NC(c2ccc(Br)cc2)=N/C1=C/c1ccco1	-148.6*
CCOC(=O)/C(=C\c1ccccc1)NC(=O)c1ccccc1	-105.1*
COc1ccc(Cc2nc3ccc(C(=O)NCc4cc(C)no4)cc3o2)cc1	-103.8*
COc1ccc(C(=O)/C(=C/N(C)C)S(=O)(=O)c2ccccc2)cc1	-160.5*
CC(=O)N(O)CCCCCNC(=O)CCC(=O)N(O)CCCCCNC(=O)CCC(=O)N(O)CCCCCN	74.6
COc1ccc(C(=O)Nc2ccc(/C(C)=N/NC(=O)c3ccccc3O)cc2)cc1OC	-68.8*
O=c1cc(-c2ccccc2)oc2cc(O)cc(O)c12	-170.7*
Cc1cnc(C(=O)NCCc2ccc(Cl)cc2)cn1	-114.3*
CCCN(C(=O)c1cccs1)c1nnc(-c2ccncc2)s1	-99.8*
CC(=O)Nc1cccc(OCCCNC(=O)c2ccc(C(C)(C)C)cc2)c1	-71.7*
O=C(NC(=S)Nc1ccc2c(c1)OCCO2)c1ccc(F)cc1Cl	-136.2*
CCc1ccc(OCc2ccc(C(=O)O)o2)cc1	-144.7*
c1ccc(CSc2nnc(-c3ccncc3)o2)cc1	-104.0*
O=C1NC(=S)N/C1=C\C=C\c1ccccc1	-104.2*
Cc1ccc(OCC(=O)N/N=C\c2cn(Cc3ccccc3)c3ccccc23)cc1C	76.1
COc1ccc(/C=C/C(=O)c2c(C)nc3ccccn23)cc1	-307.6*
SMILES	aSyn 5UTR act
O=C(CN1CCCC1)Nc1nnc(-c2cccs2)s1	-118.3*
COc1cc2[nH]c3ccccc3c2cc1C	-65.1*
Fc1cccc(/C=N/Nc2nc3ccccc3[nH]2)c1	-160.4*
O=C(N/N=C/C(Br)=C/c1ccccc1)NC1CCCCC1	-84.7*
CC(C)(C)c1ccc(-c2csc(NC(=O)CN3C(=O)NC4(CCCCC4)C3=O)n2)cc1	-78.7*
O=C(NNC1=NCCCCC1)Nc1cccc(Cl)c1	-135.9*
CC(C)N=C1NN=C(c2ccc(Cl)c(Cl)c2)CS1	-228.1*
O=C(Cc1ccccc1)NC(=S)Nc1ccc2oc(-c3ccccc3)nc2c1	-105.7*
O=[N+]([O-])c1cc(Cl)ccc1-c1nc(-c2ccccc2)no1	-181.1*
CCCCOc1cccc(C(=O)Nc2ccc(NC(=O)c3cccs3)cc2)c1	64.4
CCCSc1nnc(NC(=O)Nc2ccccc2)s1	-91.5*
O=C(Nc1cccnc1)c1ccc2ccccc2c1O	-136.8*
BrC(=C\c1ccccc1)/C=N/Nc1nc2ccccc2[nH]1	-158.4*
Cc1cc(C(=O)CN2C(=O)C(=O)N(Cc3ccccc3)C2=O)c(C)n1-c1ccc2c(c1)OCCO2	-74.0*
C/C(=N\NC(=O)c1cccs1)c1cccnc1	-83.3*
O=C(CS(=O)(=O)c1ccccc1)N1CCc2ccccc21	-106.8*
COc1ccc(OCC(=O)Nc2cccc(-c3nc4ccccc4[nH]3)c2)cc1	-159.0*
O=C(/C=C/c1ccco1)Nc1nnc(-c2ccco2)s1	-117.5*
COc1ccc(C)cc1NC(=O)CCc1c(C)nn(-c2ccc(N3CCCCC3)nn2)c1C	-94.7*
CC(C)N1CC(O)=C(c2nc3ccccc3c(=O)[nH]2)C1=N	-75.0*
CCCNC(=O)Cn1cnc2sc(C(=O)Nc3ccc4c(c3)OCO4)c(C)c2c1=O	-63.5*
O=C(Nc1ccccc1)c1ccc2snnc2c1	-78.8*
N#Cc1ccc(NC(=O)Nc2ccc(Oc3ccc(NC(=O)Nc4ccc(C#N)cc4)cc3)cc2)cc1	73.7
Cc1ccc(C(=O)NCCc2csc(-c3cccnc3)n2)cc1	-76.7*
Cc1cc(-c2nc3ncccc3o2)ccc1NC(=O)CC(C)C	-74.7*
SMILES	aSyn 5UTR act
CCc1c(C)nc2cc(-c3ccc(Cl)cc3)[nH]n2c1=O	-98.0*
COC(=O)c1sccc1NC(=O)c1ccc2c(c1)OCO2	-91.4*
N=c1scc(-c2ccccc2)n1/N=C/c1ccco1	-220.3*
COc1ccc2cc(OCC(=O)NNC(=O)Nc3ccc(C(C)=O)cc3)ccc2c1	-88.4*
O=C(NCCc1ccccc1)c1c(O)c2ccccc2[nH]c1=O	-118.6*
COc1ccccc1-c1ccc(NC2CCCC2)nn1	-120.4*
Cc1ccc(Nc2nc(CSc3nnc(-c4ccccc4)n3C)cs2)cc1	-67.9*
CC(=O)c1sc(-c2ccc(Cl)cc2)nc1C	-100.9*
CCOc1cccc(C(=O)NC(=S)Nc2ccccc2)c1	-184.2*
CCOCC(=O)Nc1nc2ccc(C)cc2s1	-85.1*
CCOc1ccc2nc(N3CCC(C(=O)N4CCN(c5ncccn5)CC4)CC3)sc2c1	-75.5*
CC1C(=O)C(C)C(c2ccc(Cl)cc2)NC1c1ccc(Cl)cc1 (stereo not given)	68.5
CC(C)CC1NC(=O)N(CC(=O)c2ccc3c(c2)OCCO3)C1=O (stereo not given)	-115.2*
COc1ccc(/C=C/C(=O)c2ccc(Cl)s2)cc1O	-147.4*
CC(=O)c1sc(NC(=O)c2ccc3c(c2)OCO3)nc1C	-135.6*
COc1ccc(CCN(C)C(=O)CCc2nnc(-c3ccccc3)o2)cc1OC	-86.1*

Assay outcomes deposited in PubChem BioAssay by Broad Institute.
